From PubChem
Hsp70 act = transcriptional activators of Hsp70. activation, % at 10 µM. HeLa Hsp70 promoter luciferase reporter, luminescence; scaled: vehicle 0, proteasome-inhibitor control 100%. 200,000 tested, 0.04% active;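 active = activation above the mean across all tested compounds plus 3 SD, cutoff set per campaign, cut at about 5.5% in these data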
GalR3 antagonist = antagonists of human GalR3. HEK293 GalR3-CNG cAMP membrane potential fluorescence; galR3 body fused to GalR1 C-terminus. 360,000 tested, 0.44% active. AID 651719. inhibition, % at 3 µM. O60755;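 active = inhibition above the screen-wide average plus 3 SD, cut at about 13% in these data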;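 also: forskolin and galanin both at EC90 stimulate the cells; cAMP rise reported by CNG channel membrane potential dye signal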
Target sequence (O60755 1-299 limits assumed): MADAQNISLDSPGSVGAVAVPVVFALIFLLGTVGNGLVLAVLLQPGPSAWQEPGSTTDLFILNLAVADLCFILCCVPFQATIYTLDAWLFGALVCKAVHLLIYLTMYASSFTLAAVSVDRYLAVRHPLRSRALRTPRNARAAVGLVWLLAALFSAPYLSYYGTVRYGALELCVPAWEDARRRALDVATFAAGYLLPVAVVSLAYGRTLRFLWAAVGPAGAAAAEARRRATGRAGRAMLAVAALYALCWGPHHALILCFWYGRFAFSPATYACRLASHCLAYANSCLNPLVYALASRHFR
FXN GAA850 act = activators of GAA850 frataxin (FXN) promoter. activation, % at 6 µM. 360,000 tested, 0.56% active. HEK293 lucGAA850 FXN promoter luciferase reporter, 24 h; percent of 10 µM SAHA response;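 active = activation above the average of all compounds screened plus 3 SD, cutoff fixed separately per campaign, cut at about 7.5% in these data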
HIF activator = HIF pathway transcriptional activation | U2OS HRE-luciferase reporter, luminescence; normalized: DMSO 0%, desferrioxamine 100% | activation, % at 7.5 µM (by protocol) | 300,000 tested, 0.32% active | AID 1910;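 active = mean activation of at least 10% of the iron chelator positive control signal, with at least half of replicates also reaching 10%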
SMARCA2 act = increases SMARCA2 function in MMTV reporter cells. activation, % at 9.1 µM. MG213 cells, MMTV-luciferase reporter, dexamethasone, overnight. AID 652017. 370,000 tested, 1% active; in the data active = activation above about 7.8%
SMARCA2 act conf = SMARCA2 activation, confirmation screen; MG213 cells, MMTV-luciferase with dexamethasone, luminescence, overnight; MG213 cells expressing E1A, Rb sequestered; DMSO wells 0%, reference activator 100%; shares compounds with SMARCA2 act; 3,500 tested, 30% active; activation, % at 9.1 µM; AID 652260;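 active = activation above its plate's cutoff, the mean activation of tested wells plus 3 SD, cut at about 7.9% in these data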
GAL4-VP16 Luc = activates GAL4-VP16 luciferase, flagging SMARCA2 activator hits. 3,500 tested, 41% active. HEK293 GAL4-VP16 pG5luc reporter, luciferase luminescence; scaled: DMSO wells 0%, SAHA wells 100%. activation, % at 9.1 µM. shares compounds with SMARCA2 act;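 active = activation above the solvent-only control well mean plus 3 SD, averaged across control plates, cut at about 5.2% in these data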
Each line names hits and unclear results; the compound was inactive in the other large screens (follow-up assays come after a bar, where shown); ! = not confirmed by another sample. Shown are actives, neighbours in structure and some others; about 2.2% of the full set was active somewhere.

Clc1ccc(SCc2cn3ccccc3n2)cc1	none
C/C(Nc1cccc(F)c1)=C(/C#N)C(N)=O	SMARCA2 act 8.3 | SMARCA2 act conf inactive | GAL4-VP16 Luc inactive
COc1ccccc1-c1csc(C(NC(C)=O)c2cccc(F)c2)n1 (stereo not given)	SMARCA2 act 8.4 (no result: Hsp70 act, HIF activator) | SMARCA2 act conf inactive | GAL4-VP16 Luc inactive
CCOC(=O)[C@@]12CCCC=C1N(CCc1ccc(Cl)cc1)C(=O)[C@H]2CC(=O)N1CCOCC1	none (no result: Hsp70 act, GalR3 antagonist, FXN GAA850 act, HIF activator)
COc1ccc(-c2nnc(SCC(=O)Nc3ccc(S(=O)(=O)Nc4cc(C)nc(C)n4)cc3)n2-c2ccc(OC)cc2)cc1	SMARCA2 act 10 (no result: Hsp70 act, GalR3 antagonist, FXN GAA850 act, HIF activator) | SMARCA2 act conf inactive | GAL4-VP16 Luc inactive
O=C(CCl)c1ccc2c(c1)CCN2C(=O)C1CCCCC1	none
COc1ccc(-c2cc(NC(=O)Cc3c[nH]c4ccccc34)ccc2Nc2cccnc2)cc1F	none (no result: Hsp70 act, FXN GAA850 act, HIF activator)
COc1ccccc1Nc1nc(N)nc(CSC(=S)N2CCN(c3ccccc3)CC2)n1	SMARCA2 act 8.7 | SMARCA2 act conf inactive | GAL4-VP16 Luc inactive
COc1ccccc1-c1csc(C(NC(C)=O)c2ccc(F)c(F)c2)n1 (stereo not given)	none (no result: Hsp70 act, HIF activator)
CC(C)(C)c1ccc(-c2nnc(SCC(=O)NC3CC3)o2)cc1	SMARCA2 act 9.0 (no result: Hsp70 act, HIF activator) | SMARCA2 act conf inactive | GAL4-VP16 Luc 5.5
O=C(Nc1ccc2ccccc2c1)c1cccc(F)c1	SMARCA2 act 9.4 (no result: Hsp70 act) | SMARCA2 act conf inactive | GAL4-VP16 Luc 11
COc1ccccc1NC(=O)c1cc(N)cc(C(=O)Nc2ccccc2OC)c1	none (no result: Hsp70 act)
N#C/C(=C\c1ccc(O)c(O)c1)C(=O)Nc1ccccc1	SMARCA2 act 9.8 (no result: Hsp70 act, HIF activator) | SMARCA2 act conf inactive | GAL4-VP16 Luc inactive
CC1(C)OC(=O)C2=C(C[C@@H](CCC(F)(F)F)O[C@H]2c2ccc(F)cc2)O1	SMARCA2 act 8.2 (no result: Hsp70 act, FXN GAA850 act, HIF activator) | SMARCA2 act conf inactive | GAL4-VP16 Luc inactive
Cc1cc(C)cc(NC(=O)CCc2nc3sc4c(c3c(=O)[nH]2)CCCC4)c1	SMARCA2 act 24 (no result: Hsp70 act) | SMARCA2 act conf 28 | GAL4-VP16 Luc inactive
Cc1ccc(-n2nc3c(c2NC(=O)c2cccs2)CS(=O)(=O)C3)cc1	SMARCA2 act 14 (no result: Hsp70 act) | SMARCA2 act conf inactive | GAL4-VP16 Luc inactive
CCN1CCN(Cc2ccc(NC(=O)c3cc(NC(=O)C(=O)c4c[nH]c5ccccc45)cc(OC)c3)cc2C(F)(F)F)CC1	SMARCA2 act 10 (no result: Hsp70 act) | SMARCA2 act conf inactive | GAL4-VP16 Luc inactive
COC(=O)c1cc2c(c3c4cc(C)ccc4n(S(=O)(=O)c4cccc(C)c4)c13)C(=O)N(Cc1ccc(N(C)C)cc1)C2	none (no result: Hsp70 act, FXN GAA850 act, HIF activator)
Cc1ccnc(NC(=O)c2cccc3ccccc23)c1	SMARCA2 act 11 (no result: Hsp70 act) | SMARCA2 act conf inactive | GAL4-VP16 Luc inactive
O=c1c2ccccc2n(Cc2ccno2)n1[C@@H](Cc1ccccc1)Cn1cc(C2CCCC2)nn1	none (no result: Hsp70 act, GalR3 antagonist, FXN GAA850 act, HIF activator)
O=C(OCc1cn(Cc2ccc(F)c(F)c2)nn1)N1CCOCC1	none (no result: Hsp70 act, GalR3 antagonist, FXN GAA850 act, HIF activator)
Fc1cccc(Cc2c(-c3ccco3)nc3c4ccccc4ccn23)c1	none (no result: Hsp70 act, FXN GAA850 act, HIF activator)
Cn1nccc1C(=O)N/N=C/c1ccccc1[N+](=O)[O-]	none (no result: Hsp70 act)
CCCCN1C(=O)C(CC(=O)NCCCN(C)C)CC(C(=O)N(C(C)C)C(C)C)=C1C (stereo not given)	SMARCA2 act 13 (no result: Hsp70 act, FXN GAA850 act, HIF activator) | SMARCA2 act conf inactive | GAL4-VP16 Luc inactive
Nc1nnnn1/N=C/c1ccc(O)cc1	none
CCC(C)N(Cc1ccc(OC)cc1OC)S(=O)(=O)c1cc(Br)ccc1Br (stereo not given)	none (no result: Hsp70 act, FXN GAA850 act, HIF activator)
c1coc(-c2nc3c4ccccc4ccn3c2Cc2ccsc2)c1	SMARCA2 act 20 (no result: Hsp70 act, FXN GAA850 act, HIF activator) | SMARCA2 act conf 16 | GAL4-VP16 Luc inactive
CCOC(=O)c1cc2c(nc1N)CCCC2	none (no result: Hsp70 act)
O=C(NC1CCCCN(Cc2cccc(F)c2)C1=O)c1cccc(C(F)(F)F)c1 (stereo not given)	none (no result: Hsp70 act, GalR3 antagonist, FXN GAA850 act, HIF activator)
O=C(/C=C/c1ccco1)Nc1ccc(CN2CCOCC2)cc1	SMARCA2 act 9.4 (no result: Hsp70 act, HIF activator) | SMARCA2 act conf 9.2 | GAL4-VP16 Luc 11
COc1ccc(OC)c(S(=O)(=O)Nc2c(F)cccc2F)c1	SMARCA2 act 10.0 | SMARCA2 act conf inactive | GAL4-VP16 Luc inactive
Cc1nc(COC(=O)c2c(C)nn(-c3ccccc3)c2C)cs1	SMARCA2 act 9.1 | SMARCA2 act conf 10 | GAL4-VP16 Luc inactive
O=C(c1ccccc1)N1CCC(c2nc(-c3ccc(S(=O)(=O)N4CCOCC4)cc3)no2)CC1	none
CC(C)(C)c1nnc(NC(=O)c2ccc3c(c2)OCO3)s1	SMARCA2 act 10 (no result: Hsp70 act) | SMARCA2 act conf 8.4 | GAL4-VP16 Luc 6.4
O=C(CSc1nnc(-c2cccc(Cl)c2)n1Cc1ccco1)c1ccc(F)cc1	none (no result: Hsp70 act, GalR3 antagonist, FXN GAA850 act, HIF activator)
COc1ccc(C(=O)Cn2c(=N)n(C)c3ccccc32)cc1	none (no result: Hsp70 act)
COc1ccc(-c2cc3cc(F)ccc3cn2)cc1	none (no result: Hsp70 act, HIF activator)
Cc1ccc(C)c(CSC2=NN3CCCC(=O)N=C3S2)c1	SMARCA2 act 8.5 (no result: Hsp70 act) | SMARCA2 act conf inactive | GAL4-VP16 Luc inactive
CC(CCN1CCC(C(O)(c2ccccc2)c2ccccc2)CC1)Oc1ccc(C#N)c(F)c1 (stereo not given)	none (no result: Hsp70 act, GalR3 antagonist, FXN GAA850 act, HIF activator)
COc1ccc(OCc2cc(C(=O)NC(C)c3nc(C)cs3)no2)c(Cl)c1 (stereo not given)	none (no result: Hsp70 act, HIF activator)
CCCOc1ccc(N2C(=O)CC(SCCN)C2=O)cc1 (stereo not given)	SMARCA2 act 10 | SMARCA2 act conf 7.9 | GAL4-VP16 Luc 6.6
COc1ccc(C(=O)COC(=O)c2ccc(OC)c(OC)c2)cc1OC	none
COc1ccc([C@H]2N[C@]3(CCCN(Cc4ccco4)C3=O)[C@H]3C(=O)N(Cc4ccccc4)C(=O)[C@@H]23)cc1	SMARCA2 act 9.0 (no result: Hsp70 act, HIF activator) | SMARCA2 act conf inactive | GAL4-VP16 Luc inactive
Cc1ccc(-n2nc3c(c2NC(=O)c2ccco2)CS(=O)(=O)C3)cc1C	SMARCA2 act 8.8 (no result: Hsp70 act) | SMARCA2 act conf inactive | GAL4-VP16 Luc inactive
C=CCNc1nc(NCc2ccc(N(C)C)cc2)c2sc(-c3ccccc3)cc2n1	SMARCA2 act 10 (no result: Hsp70 act, HIF activator) | SMARCA2 act conf 11 | GAL4-VP16 Luc 11
COC(=O)c1sc(-c2ccccc2)cc1NC(=O)C1CC1	SMARCA2 act 8.9 | SMARCA2 act conf inactive | GAL4-VP16 Luc inactive
CC(=O)N1CCN(C(C)=O)c2ccccc21	none (no result: Hsp70 act, HIF activator)
COC(=O)C1=C(C)N(Cc2ccc(C(F)(F)F)cc2)C(=NCc2ccccc2C(F)(F)F)NC1c1ccc(Cl)cc1 (stereo not given)	none (no result: Hsp70 act, FXN GAA850 act, HIF activator)
Cc1ccc(OCC(O)CN2CCOCC2)c(C)c1 (stereo not given)	SMARCA2 act 8.3 (no result: Hsp70 act) | SMARCA2 act conf inactive | GAL4-VP16 Luc inactive
NC(=O)c1cccnc1Nc1cccc(F)c1	none
